Read-outs that look alike come from different tables or passages of the source. Out of some 13,000 compounds screened, about 3,200 (25%) showed an effect of 50% or more. Some of the results follow.
Test system: P. falciparum stage V gametocytes
Set-up: BacTiter-Glo ATP luminescence viability of purified stage V gametocytes in 384-well plates, per cent inhibition versus DMSO

## CN(C)CCC(=O)c1ccccc1 [TCMDC-125532]
48 h, 5 µM; inhibitor
  % Inhibition: 42.07%

## Cc1ccc(CC(C)NCC(O)c2cccc(C(F)(F)F)c2)cc1F (stereo not drawn) [TCMDC-131520]
48 h, 5 µM; inhibitor
  % Inhibition: 16.03%

## O=C(c1ccco1)c1cn(CCOc2ccccc2)c2ccccc12 [TCMDC-124426]
48 h, 5 µM; inhibitor
  % Inhibition: -19.68%

## COc1ccc(OCCn2cc(C(=O)c3ccco3)c3ccccc32)cc1 [TCMDC-124425]
48 h, 5 µM; inhibitor
  % Inhibition: 55.18%

## Cc1ccc(CC(C)NCC(O)c2cccc(Cl)c2)cc1F (stereo not drawn) [TCMDC-131522]
48 h, 5 µM; inhibitor
  % Inhibition: 25.69%

## CC[C@H]1CN2CCc3cc(OC)c(OC)cc3[C@@H]2C[C@@H]1C[C@H]1NCCc2c1cc(OC)c(O)c2I [TCMDC-131829]
48 h, 5 µM; inhibitor
  % Inhibition: 88.82%

## CC[C@H]1CN2CCc3cc(OC)c(OC)cc3[C@@H]2C[C@@H]1C[C@H]1NCCc2c1cc(OC)c(OC)c2Br [TCMDC-131803]
48 h, 5 µM; inhibitor
  % Inhibition: 73.47%

## CC[C@H]1CN2CCc3cc(OC)c(OC)cc3[C@@H]2C[C@@H]1C[C@H]1NCCc2c1cc(OC)c(O)c2Cl [TCMDC-131802]
48 h, 5 µM; inhibitor
  % Inhibition: 83.05%

## COc1ccc(NC(=O)NCC2CCCN(CCCCCNC(=O)/C=C/c3ccc(Cl)c(Cl)c3)C2)c(OC)c1 (stereo not drawn) [TCMDC-139520]
48 h, 5 µM; inhibitor
  % Inhibition: -54.43%

## Cc1ccc(CC(C)NC[C@H](O)c2cccc(Cl)c2)cc1 (stereo partly drawn) [TCMDC-131434]
48 h, 5 µM, inhibitor
  % Inhibition: 17.71%

## Cc1ccc(CC(C)NCC(O)c2cccc([N+](=O)[O-])c2)cc1 (stereo not drawn) [TCMDC-131459]
48 h, 5 µM; inhibitor
  % Inhibition: 42.66%

## CC(O)C1CCCCN1C(=O)c1cccc(-c2ccc(-c3nc4cc(F)ccc4[nH]3)cc2)c1 (stereo not drawn) [TCMDC-132337]
48 h, 5 µM; inhibitor
  % Inhibition: -4.748%

## CC(Cc1ccc(C(C)(C)C)cc1)NCC(O)c1ccccc1 (stereo not drawn) [TCMDC-131461]
48 h, 5 µM; inhibitor
  % Inhibition: -2.665%

## COc1cccc(CC(C)NCC(O)c2cccc(Cl)c2)c1 (stereo not drawn) [TCMDC-131508]
48 h, 5 µM; inhibitor
  % Inhibition: -2.665%

## COc1ccc(CC(C)NCC(O)c2cccc(C(F)(F)F)c2)cc1 (stereo not drawn) [TCMDC-131471]
48 h, 5 µM; inhibitor
  % Inhibition: 20%

## Cc1c(C(=O)N[C@@H](C)c2ccccc2)c2cc(O)c(Br)cc2n1C1CCCCC1 [TCMDC-135454]
48 h, 5 µM; inhibitor
  % Inhibition: -62.04%

## COc1c(F)cc(CC(C)NCC(O)c2cccc(Cl)c2)cc1F (stereo not drawn) [TCMDC-131518]
48 h, 5 µM; inhibitor
  % Inhibition: 14.1%

## N=c1c2c(n(Cc3ccc(Cl)cc3Cl)c3c1CCC3)CCCC2 [TCMDC-125310]
48 h, 5 µM; inhibitor
  % Inhibition: 74.48%

## COc1ccc(NC(=S)NC(NC(=O)CF)C(Cl)(Cl)Cl)cc1[N+](=O)[O-] (stereo not drawn) [TCMDC-124240]
48 h, 5 µM; inhibitor
  % Inhibition: -10.17%

## CCC1=C[C@@H]2CN(C1)Cc1c([nH]c3ccccc13)[C@@](C(=O)OC)(c1cc3c(cc1OC)N(C)[C@H]1[C@@](O)(C(=O)OC)[C@H](O)[C@]4(CC)C=CCN5CC[C@]31[C@@H]54)C2 [TCMDC-137769]
48 h, 5 µM; inhibitor
  % Inhibition: 33.28%

## Cl.c1ccc2c(NCCCCCCCCCNc3c4ccccc4nc4ccccc34)c3ccccc3nc2c1 [TCMDC-124286]
48 h, 5 µM; inhibitor
  % Inhibition: 134.6%

## Cl.c1ccc2c(NCCCCCCNc3c4ccccc4nc4ccccc34)c3ccccc3nc2c1 [TCMDC-124285]
48 h, 5 µM; inhibitor
  % Inhibition: 125.5%

## C#CCN1CCC2=C(C1)c1c(O)cc(C(C)C(C)CCc3ccc(F)cc3)cc1OC2(C)C (stereo not drawn) [TCMDC-125707]
48 h, 5 µM; inhibitor
  % Inhibition: -44.99%

## Cc1ccc(CC(C)NCC(O)c2cccc(C(F)(F)F)c2)cc1 (stereo not drawn) [TCMDC-131476]
48 h, 5 µM, inhibitor
  % Inhibition: 12.88%

## COc1cc2c(cc1OC)CN(CCCCNC(=O)c1ccc(NC(=O)c3cc(Cl)cc(Cl)c3)cc1)CC2 [TCMDC-138217]
48 h, 5 µM; inhibitor
  % Inhibition: -10.96%

## COc1ccc(CC(C)NCC(O)c2cccc(C(F)(F)F)c2)cc1F (stereo not drawn) [TCMDC-131490]
48 h, 5 µM; inhibitor
  % Inhibition: 18.55%

## C=Cc1cc(OC)c2c(c1)c(=O)oc1c2cc(OC)c2c(O)ccc([C@H]3O[C@H]([C@H](C)O)[C@H](O)[C@H]3O)c21 [TCMDC-141972]
48 h, 5 µM; inhibitor
  % Inhibition: 49.56%

## CC(=O)Nc1ccc(OCCN(CC(F)(F)F)c2ccc(C#N)cc2C(F)(F)F)cc1 [TCMDC-135848]
48 h, 5 µM; inhibitor
  % Inhibition: 17.4%

## NC(N)=NC(=O)Nc1cc(Br)c(Cl)c(Br)c1 [TCMDC-137464]
48 h, 5 µM; inhibitor
  % Inhibition: 72.05%

## CCC1(C)CC(CCNCc2ccccc2O)(c2ccc(F)cc2)CCO1 (stereo not drawn) [TCMDC-124006]
48 h, 5 µM; inhibitor
  % Inhibition: -8.682%

## COc1ccc(CC(C)NCC(O)c2cccc(Cl)c2F)cc1 (stereo not drawn) [TCMDC-131488]
48 h, 5 µM; inhibitor
  % Inhibition: 21.97%

## COc1cc(NC(=O)/C=C/c2cc3ccccc3n2C)ccc1OCCN(C(C)C)C(C)C [TCMDC-139900]
48 h, 5 µM; inhibitor
  % Inhibition: 118%

## Cc1ccc(CC(C)NCC(O)c2cccc(C(F)(F)F)c2)cc1 (stereo not drawn) [TCMDC-131450]
48 h, 5 µM, inhibitor
  % Inhibition: 20.44%

## Cc1ccc(CC(C)(C)NCC(O)c2cccc(C(F)(F)F)c2)cc1 (stereo not drawn) [TCMDC-131445]
48 h, 5 µM; inhibitor
  % Inhibition: -8.892%

## CC[C@H]1CN2CC[C@H]1C[C@@H]2[C@@H](O)c1ccnc2ccccc12 [TCMDC-125880]
48 h, 5 µM; inhibitor
  % Inhibition: 69.34%

## CCCN(CCC)CCOC(=O)C(OCC)(c1ccccc1)c1ccccc1 [TCMDC-131392]
48 h, 5 µM; inhibitor
  % Inhibition: -25.5%

## COc1ccc2[nH]cc(C3=CCN(Cc4ccccc4)CC3)c2c1 [TCMDC-139048]
48 h, 5 µM; inhibitor
  % Inhibition: -90.48%

## CC(Cc1ccc(SC(C)(C)C)cc1)NCC(O)c1cccc(Cl)c1 (stereo not drawn) [TCMDC-131492]
48 h, 5 µM; inhibitor
  % Inhibition: -3.8%

## CC(C)N(C)C(=O)n1cnc(S(=O)(=O)C2CC3CCC2C3)n1 (stereo not drawn) [TCMDC-134379]
48 h, 5 µM; inhibitor
  % Inhibition: 65.83%

## O=C(NC1CCC(CN2CCC(c3c[nH]c4ccccc34)CC2)CC1)C1(O)c2ccccc2-c2ccccc21 (stereo not drawn) [TCMDC-139901]
48 h, 5 µM; inhibitor
  % Inhibition: 25.48%

## Cc1nc2ccccn2c1C1(O)C(=O)Nc2c(Cl)cc(Cl)cc21 (stereo not drawn) [TCMDC-124526]
48 h, 5 µM; inhibitor
  % Inhibition: 6.508%

## COc1ccc(CC(C)NCC(O)c2ccc(Cl)c(Cl)c2)cc1 (stereo not drawn) [TCMDC-131514]
48 h, 5 µM; inhibitor
  % Inhibition: 0.9057%
